Several values for one entry are separate records, joined by “and”; a condition that tells them apart may be missing. Identical values can stand only once. Compounds without any hit were thinned out: in the full panel of roughly 79,000, 15% have a hit. Where a structure was tested more than once in an assay, its records may differ in their call. Activity calls are given as the source filed them. Rule as the data show it: active = growth inhibition above about 70%; inactive = the rest.
How the values were obtained:
[1] = NCI Yeast Anticancer Drug Screen. Data for the rad50 strain (AID 155);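 also: 0% = growth of vehicle-only cultures of the same strain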; conditions: S. cerevisiae rad50 strain growth inhibition, stronger effect = higher value
Procedure, shortened: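 Compounds were tested on a yeast strain with an engineered DNA damage repair alteration; the reported value is growth inhibition normalised to vehicle treatment.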

[2] = NCI Yeast Anticancer Drug Screen. Data for the mec2-1 strain (AID 157); conditions: S. cerevisiae mec2-1 strain, stronger effect = higher value
Procedure, shortened: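 Compounds were applied to mec2-1 yeast cells. Their growth was then compared with that of vehicle-treated cultures to give growth inhibition.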

[3] = NCI Yeast Anticancer Drug Screen. Data for the sgs1 mgt1 strain (AID 161);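 also: 0% = growth of cultures given vehicle only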; conditions: S. cerevisiae sgs1 mgt1 strain, stronger effect = higher value
Procedure, shortened: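 This yeast growth screen uses a strain with defined DNA-repair lesions; compound-treated growth is compared with vehicle-treated growth.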

[4] = NCI Yeast Anticancer Drug Screen. Data for the cln2 rad14 strain (AID 165);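 also: 0% = growth equal to vehicle treated cultures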; conditions: S. cerevisiae cln2 rad14 strain, stronger effect = higher value
Procedure, shortened: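 Strain: cln2 rad14 yeast, altered in cell cycle control and DNA damage repair. Read-out: growth inhibition vs vehicle.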

[5] = NCI Yeast Anticancer Drug Screen. Data for the bub3 strain (AID 167); conditions: S. cerevisiae bub3 mutant strain, stronger effect = higher value
Procedure, shortened: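 Growth of a checkpoint-deficient yeast mutant is measured after compound exposure. Values represent inhibition relative to vehicle.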

[6] = NCI Yeast Anticancer Drug Screen. Data for the mlh1 rad18 strain (AID 175); conditions: S. cerevisiae mlh1 rad18 strain growth inhibition, stronger effect = higher value
Procedure, shortened: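 A repair-deficient yeast strain is exposed to test compound, and growth is scored relative to vehicle-treated controls.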

[7] = at 5.0 µM (retest, dose inferred, filed as 0.5)
[8] = at 50.0 µM (retest, dose inferred, filed as 5.0)

Measured: growth inhibition

O=C(Nc1ccccc1)c1cc([N+](=O)[O-])ccc1O
inactive: [1]; [7] -1% | [2]; [7] 0% | [3]; [7] 2% | [3]; at 50.0 µM 62.5% | [4]; [7] -2% | [4]; at 50.0 µM 32.5% | [5]; [7] 0% | [6]; [7] 12%
active: [1]; [8] 98% | [1]; at 50.0 µM 95.7% | [2]; [8] 97% | [2]; at 50.0 µM 92% | [3]; [8] 95% | [4]; [8] 86% | [5]; [8] 96% | [5]; at 50.0 µM 90.5% | [6]; [8] 96% | [6]; at 50.0 µM 97.5%

[O]=[Sb]([OH])([OH])[c]1ccccc1
99.5% (active) and -13.8% (inactive): [1]; at 50.0 µM
active: [1]; [7] 95% | [1]; [8] 98% | [2]; [7] 91% | [2]; [8] 99% | [3]; [7] 94% | [3]; [8] 99% | [4]; [7] 94% | [4]; [8] 98% | [5]; [7] 93% | [5]; [8] 98% | [6]; [7] 94% | [6]; [8] 98%
99.2% (active) and 6.5% (inactive): [6]; at 50.0 µM
99.5% (active) and -26.9% (inactive): [2]; at 50.0 µM
99.4% (active) and 23% (inactive): [4]; at 50.0 µM
99.3% (active) and 17.1% (inactive): [5]; at 50.0 µM
99.2% (active) and 28.1% (inactive): [3]; at 50.0 µM

Brc1ccc(N2C[N+](c3ccc(Br)cc3)=NC(c3ccccc3)=N2)cc1
98.5% (active) and 10.9% (inactive): [3]; at 50.0 µM
98.5% (active) and -3.05% (inactive): [5]; at 50.0 µM
inactive: [1]; [7] 23% | [2]; [7] -2% | [3]; [7] 6% | [4]; [7] 16% | [5]; [7] 2% | [6]; [7] 9%
97.5% (active) and 18.3% (inactive): [1]; at 50.0 µM
98.3% (active) and 13.1% (inactive): [6]; at 50.0 µM
98.5% (active) and 10.1% (inactive): [4]; at 50.0 µM
active: [1]; [8] 94% | [2]; [8] 96% | [3]; [8] 92% | [4]; [8] 98% | [5]; [8] 99% | [6]; [8] 97%
97.8% (active) and -1.3% (inactive): [2]; at 50.0 µM

O=C1c2ccccc2[Se](=O)N1c1ccccc1 (configuration not stated)
inactive: [1]; [7] 50% | [2]; [7] 61% | [3]; [7] 23% | [4]; [7] 45%
active: [1]; [8] 96% | [1]; at 50.0 µM 93.1% | [2]; [8] 99% | [2]; at 50.0 µM 93.9% | [3]; [8] 96% | [3]; at 50.0 µM 93% | [4]; [8] 98% | [4]; at 50.0 µM 91.7% | [5]; [7] 72% | [5]; [8] 99% | [5]; at 50.0 µM 90.8% | [6]; [7] 83% | [6]; [8] 98% | [6]; at 50.0 µM 90.8%

Cc1cc(N(C)C)c2ccccc2[n+]1CCCCCCCCCC[n+]1c(C)cc(N(C)C)c2ccccc21
active: [1]; [7] 92% | [1]; [8] 98% | [1]; at 50.0 µM 89.1% | [2]; [7] 98% | [2]; [8] 99% | [2]; at 50.0 µM 91.8% | [3]; [7] 95% | [3]; [8] 99% | [3]; at 50.0 µM 88.8% | [4]; [7] 87% | [4]; [8] 96% | [4]; at 50.0 µM 91% | [5]; [7] 94% | [5]; [8] 98% | [5]; at 50.0 µM 89.5% | [6]; [7] 97% | [6]; [8] 99% | [6]; at 50.0 µM 91.8%

Cc1cc(-c2ccccc2)cc(C)[n+]1[O-]
inactive: [1]; [7] -1% | [1]; [8] 20% | [1]; at 50.0 µM 20.7% | [2]; [7] -6% | [2]; [8] 13% | [2]; at 50.0 µM 28.1% | [3]; [7] -6% | [3]; [8] 12% | [3]; at 50.0 µM 54.6% | [4]; [7] -8% | [4]; [8] -13% | [4]; at 50.0 µM -31.3% | [5]; [7] -2% | [5]; [8] 14% | [5]; at 50.0 µM -12.7% | [6]; [7] -4% | [6]; [8] 30% | [6]; at 50.0 µM 5.4%

COC(=O)[C@@]12OC[C@]34[C@H]([C@@H](O)[C@@H]1O)[C@@]1(C)CC(=O)C(O)=C(C)[C@@H]1C[C@H]3OC(=O)[C@H](OC(=O)/C=C(\C)C(C)C)[C@@H]24
active: [1]; [7] 96% | [1]; [8] 99% | [1]; at 50.0 µM 91.5% | [2]; [7] 95% | [2]; [8] 100% | [2]; at 50.0 µM 93.7% | [3]; [7] 96% | [3]; [8] 99% | [3]; at 50.0 µM 93% | [4]; [7] 96% | [4]; [8] 99% | [4]; at 50.0 µM 90.8% | [5]; [7] 93% | [5]; [8] 99% | [5]; at 50.0 µM 91.5% | [6]; [7] 97% | [6]; [8] 99% | [6]; at 50.0 µM 92%

CC(C)C1(NC(=O)C2C=C3c4cccc5[nH]cc(c45)CC3N(C)C2)OC2(O)C3CCCN3C(=O)C(Cc3ccccc3)N2C1=O (configuration not stated)
inactive: [1]; [7] 0% | [2]; [7] -47% | [3]; [7] -2% | [4]; [7] -8% | [5]; [7] -4% | [6]; [7] -2%
active: [1]; [8] 94% | [1]; at 50.0 µM 96.2% | [2]; [8] 92% | [2]; at 50.0 µM 97.1% | [3]; [8] 89% | [3]; at 50.0 µM 98.2% | [4]; [8] 95% | [4]; at 50.0 µM 94.5% | [5]; [8] 95% | [5]; at 50.0 µM 96.8% | [6]; [8] 97% | [6]; at 50.0 µM 97%

CCC[N+](CCC)(CCC)CCC.N#CN=C([SH2+])[SH2+].N#CN=C([SH2+])[SH2+].[Pt+2]
inactive: [1]; [7] -1% | [1]; [8] 7% | [2]; [7] -4% | [2]; [8] 2% | [2]; at 50.0 µM 44% | [3]; [7] 4% | [3]; [8] 39% | [4]; [7] -6% | [4]; [8] -7% | [4]; at 50.0 µM 14.1% | [5]; [7] -5% | [5]; [8] -1% | [5]; at 50.0 µM 14.1% | [6]; [7] 20% | [6]; [8] 57% | [6]; at 50.0 µM 49.9%
active: [1]; at 50.0 µM 79.3% | [3]; at 50.0 µM 89.9%
